Data: PubChem BioAssay (NCATS)
Values joined by “and” are separate entries in the source; they are usually repeats but may differ in a detail not shown here. Equal entries are not always repeated. Records with an inconclusive call do not appear. Unmarked numbers belong to inactive results. Calls follow the shape of the dose curve; as a rule, active = well fitted activation curve with a large enough effect; inconclusive = small, poorly fitted or top-dose-only effect; inactive = no such curve, though single readings can be large or run the other way.

target: Cellular tumor antigen p53 (Homo sapiens) (UniProt P04637); test: Primary qHTS for small molecule compounds that upregulate eGFP-tagged delta133p53alpha (in N-terminal) cells. (AID 2060322); conditions: NCI-H358 eGFP-delta133p53alpha fluorescence, 24 h; activation: hits give high values;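 also: cells pre-induced with doxycycline then dosed without doxycycline; series mostly up to about 56 µM; 0% = DMSO vehicle and 100% = reference activator; nearly all actives have a fitted effect of over 75% in size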
Procedure, shortened: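 NCI-H358 cells pre-induced 24 h with 10 ng/ml doxycycline for eGFP-delta133p53alpha, plated dox-free and exposed 24 h at 37C to titrated compounds. Fixed, Hoechst-stained; gated GFP peak intensity by laser scanning cytometry, normalized to DMSO (0%) and 57.5 uM 5-azacytidine (100%).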

Cellular tumor antigen p53 (Homo sapiens), sequence (P04637 whole entry, looked up): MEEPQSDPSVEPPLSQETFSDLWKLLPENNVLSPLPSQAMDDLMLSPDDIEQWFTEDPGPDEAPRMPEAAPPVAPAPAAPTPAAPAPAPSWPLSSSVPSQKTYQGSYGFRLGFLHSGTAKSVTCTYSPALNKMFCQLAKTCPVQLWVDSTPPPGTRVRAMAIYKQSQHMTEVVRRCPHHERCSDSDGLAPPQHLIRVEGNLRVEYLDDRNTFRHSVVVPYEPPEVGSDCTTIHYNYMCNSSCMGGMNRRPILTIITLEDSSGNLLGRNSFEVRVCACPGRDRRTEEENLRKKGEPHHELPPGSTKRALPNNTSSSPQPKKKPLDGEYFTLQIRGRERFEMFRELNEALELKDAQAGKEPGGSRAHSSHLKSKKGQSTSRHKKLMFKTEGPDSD

Structure (SMILES) | activation
CN1CCC(c2c[nH]c3ccc(O)cc23)CC1 | -20.9%
N[C@@]1(C(=O)O)CC[C@@H](C(=O)O)C1 | 21.8%
C#CCOC(=O)C1=CCCN(C)C1 | -28.1%
O=C1C=CC(=O)C=C1 | 48.4%
CCCN(CCC)CCc1ccc(O)c(O)c1 | -0.248%
NC(=NCCC[C@H](N)C(=O)O)N[N+](=O)[O-] | -32.4%
CC(C)(O)[C@@H]1C2OC(=O)[C@@H]1[C@]1(O)C[C@H]3O[C@]34C(=O)O[C@H]2[C@]14C (tested in a mixture with another compound) | 10.1%
Oc1ccc2c3c1O[C@H]1c4[nH]c5c(c4C[C@@]4(O)[C@@H](C2)N(CC2CC2)CC[C@]314)C[C@@]1(O)[C@H]2Cc3ccc(O)c4c3[C@@]1(CCN2CC1CC1)[C@H]5O4 | 26.8% and -10.8%
CN1CCc2cccc(Cl)c2CC1 | -13.1%
Cc1o[nH]c(=O)c1CC(N)C(=O)O (stereo not given) | 16.8%
CCN1C[C@@]2(COC)C3[C@@H](OC)C4[C@@H]1C3([C@@H]1C[C@]3(O)[C@H](OC(=O)c5ccccc5)[C@@H]1[C@]4(OC(C)=O)[C@@H](O)[C@@H]3OC)[C@H](OC)C[C@H]2O | -12.5%
S=C(NC1CCCCC1)N1CCC(c2cnc[nH]2)CC1 | 5.67% and -16.8%
COc1ccc2c(c1O)-c1cccc3c1[C@@H](C2)N(C)CC3 | -2.98%
NCCc1c[nH]c2ccc(O)cc12 | -1.52%
C[C@H]1C2Cc3ccc(O)cc3[C@@]1(C)CCN2CC1CC1 | -23.4%
[Cl-].[Cl][Pt].[NH2-].[NH2-].c1ccncc1 | -12%
c1ccc2c(c1)[I+]c1ccccc1-2 | 35.2%
N#CCCN | 1.42%
CP(=O)(O)C1=CCNCC1 | -37.6%
CN1CCc2cc(O)cc3c2[C@H]1Cc1ccc(O)c(O)c1-3 | -32.2%

Structure (SMILES) | activation
COC(=O)N1CCN(C(=O)Cc2ccc(Cl)c(Cl)c2)C(CN2CCCC2)C1 (stereo not given) | 5.56%
NC(=O)COc1c(F)cc(SCCNS(=O)(=O)c2ccccc2)cc1F | -8.4%
C[N+](C)(C)CC#CCOC(=O)Nc1cccc(Cl)c1 | 13.3%
NCC(CP(=O)(O)O)c1ccc(Cl)cc1 (stereo not given) | -1.72%
C[C@@H](N)Cc1cnc[nH]1 | 5.3%
O=C(O)Cc1cnc[nH]1 | -6.89%
OCc1cnc[nH]1 | -9.48%
O=C1NCN(c2ccccc2)C12CCN(CC1COc3ccccc3O1)CC2 (stereo not given) | -13.1%
CCCN1CCC[C@@H]2Cc3nc(N)ncc3C[C@H]21 | -29.3% and -27.1%
CCCN(CCC)C1Cc2cc(OC)c(OC)cc2C1 | -2.4%
CC(=O)[C@H]1CC[C@H]2[C@@H]3CC[C@H]4C[C@H](O)CC[C@]4(C)[C@H]3C(=O)C[C@]12C | -36.8% and -33%
CCNC(=O)[C@H]1O[C@@H](n2cnc3c(N)ncnc32)[C@H](O)[C@@H]1O | 1.33%
CNCCc1ccc(O)c(O)c1 | -26.5%
NC1CC1c1ccccc1 (stereo not given) | -3.62% and 6.08%
NC(CCCCCP(=O)(O)O)C(=O)O (stereo not given) | -10.2%
CC(C)NC(C)Cc1ccc(I)cc1 (stereo not given) | -3.39%
CCCN(CCC)[C@H]1CCc2c(F)ccc(O)c2C1 | 15.8%
CC(O)(CS(=O)(=O)c1ccc(F)cc1)C(=O)Nc1ccc(C#N)c(C(F)(F)F)c1 (stereo not given) | -7.17% and -30.6% and 1.43%
c1ccc2cc(CC3=NCCN3)ccc2c1 | -13.6%
O=c1ccc2[nH]cc(C3=CCNCC3)c2[nH]1 | -8.35%
